Columns and labels:
Assay in all cases: log2 ratio of Biotin-Ahx-Ub-VS probe labelling (fragment/DMSO); higher = less target engagement (more negative = stronger competition), active = hit call of the paper (q ≤ 0.05, log2 ratio ≤ -1)
Settings in all cases: compound concentration: 200 uM; treatment time: 3 h
USP34 = USP34 (UniProt Q70CQ2)
Procedure, shortened: (§1)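 Labelled DUBs were enriched with NeutrAvidin, digested with LysC and trypsin, and run by diaPASEF LC-MS/MS. The labelling used Biotin-Ahx-Ub-VS at 0.5 µM final for 1 h on HEK293T lysate (495 µg per sample) previously treated in triplicate with fragment at 200 µM or vehicle for 3 h. Values are average log2 fragment/vehicle ratios by unpaired t-test on global-median-normalised Spectronaut quantities of proteins with ≥2 unique peptides.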

USP36 = target: T1, USP36 (UniProt Q9P275)
T1 sequence (whole entry): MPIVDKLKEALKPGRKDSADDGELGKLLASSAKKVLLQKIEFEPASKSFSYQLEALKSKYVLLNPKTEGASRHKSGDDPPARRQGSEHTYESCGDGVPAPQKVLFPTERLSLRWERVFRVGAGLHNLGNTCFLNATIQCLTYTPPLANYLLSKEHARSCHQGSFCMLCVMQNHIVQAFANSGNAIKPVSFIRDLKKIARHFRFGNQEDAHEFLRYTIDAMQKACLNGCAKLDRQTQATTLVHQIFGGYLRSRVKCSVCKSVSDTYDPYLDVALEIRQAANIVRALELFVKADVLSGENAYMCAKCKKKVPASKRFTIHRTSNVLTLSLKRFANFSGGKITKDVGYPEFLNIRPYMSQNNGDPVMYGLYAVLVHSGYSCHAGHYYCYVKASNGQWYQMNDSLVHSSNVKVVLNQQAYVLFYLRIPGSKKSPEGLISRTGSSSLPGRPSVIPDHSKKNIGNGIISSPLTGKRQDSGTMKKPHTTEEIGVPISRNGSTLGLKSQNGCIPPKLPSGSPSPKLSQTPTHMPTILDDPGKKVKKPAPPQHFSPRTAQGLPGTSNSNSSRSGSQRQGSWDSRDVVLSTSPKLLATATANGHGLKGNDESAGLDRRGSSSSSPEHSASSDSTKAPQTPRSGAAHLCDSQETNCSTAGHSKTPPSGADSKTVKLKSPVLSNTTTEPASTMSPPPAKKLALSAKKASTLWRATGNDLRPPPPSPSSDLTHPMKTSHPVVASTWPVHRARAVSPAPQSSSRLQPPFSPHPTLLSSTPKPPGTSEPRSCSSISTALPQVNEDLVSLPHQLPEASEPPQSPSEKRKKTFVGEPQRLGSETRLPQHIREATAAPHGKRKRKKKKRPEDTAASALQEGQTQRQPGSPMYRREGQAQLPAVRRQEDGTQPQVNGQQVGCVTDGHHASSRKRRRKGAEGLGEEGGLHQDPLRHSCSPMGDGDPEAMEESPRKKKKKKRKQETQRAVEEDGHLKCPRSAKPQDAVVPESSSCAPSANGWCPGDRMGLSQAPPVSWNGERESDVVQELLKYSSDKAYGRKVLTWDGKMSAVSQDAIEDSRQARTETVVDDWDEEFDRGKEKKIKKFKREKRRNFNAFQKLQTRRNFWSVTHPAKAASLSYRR
Procedure, shortened: as §1

USP38 = target: T2, USP38 (UniProt Q8NB14)
T2 sequence (whole entry): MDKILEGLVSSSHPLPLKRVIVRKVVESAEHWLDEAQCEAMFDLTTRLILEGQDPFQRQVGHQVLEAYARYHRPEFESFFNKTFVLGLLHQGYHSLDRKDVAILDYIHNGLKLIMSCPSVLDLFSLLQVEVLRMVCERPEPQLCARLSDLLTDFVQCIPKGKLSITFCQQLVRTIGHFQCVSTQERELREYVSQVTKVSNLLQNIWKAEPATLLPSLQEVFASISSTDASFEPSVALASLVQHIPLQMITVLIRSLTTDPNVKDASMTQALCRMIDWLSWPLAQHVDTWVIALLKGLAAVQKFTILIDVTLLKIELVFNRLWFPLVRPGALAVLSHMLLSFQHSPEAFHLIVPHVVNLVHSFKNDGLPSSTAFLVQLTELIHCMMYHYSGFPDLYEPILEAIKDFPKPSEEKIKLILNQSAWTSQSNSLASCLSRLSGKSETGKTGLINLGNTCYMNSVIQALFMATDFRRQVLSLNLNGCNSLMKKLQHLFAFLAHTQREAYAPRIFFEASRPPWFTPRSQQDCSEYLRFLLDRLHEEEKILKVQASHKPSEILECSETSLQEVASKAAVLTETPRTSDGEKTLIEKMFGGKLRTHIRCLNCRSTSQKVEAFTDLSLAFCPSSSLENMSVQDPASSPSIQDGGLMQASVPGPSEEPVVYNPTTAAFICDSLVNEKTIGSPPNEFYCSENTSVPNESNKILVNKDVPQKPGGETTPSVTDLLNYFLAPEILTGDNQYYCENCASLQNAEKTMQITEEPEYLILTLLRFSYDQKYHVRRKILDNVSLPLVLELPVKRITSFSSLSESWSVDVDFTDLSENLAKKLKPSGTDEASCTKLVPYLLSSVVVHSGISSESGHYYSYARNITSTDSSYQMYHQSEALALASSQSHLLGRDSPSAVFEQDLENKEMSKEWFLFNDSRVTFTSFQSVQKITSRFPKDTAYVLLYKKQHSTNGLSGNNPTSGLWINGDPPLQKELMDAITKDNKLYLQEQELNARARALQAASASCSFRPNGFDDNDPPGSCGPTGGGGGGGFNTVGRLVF
Procedure, shortened: as §1

USP39 = target: T3, USP39 (UniProt Q53GS9)
T3 sequence (whole entry): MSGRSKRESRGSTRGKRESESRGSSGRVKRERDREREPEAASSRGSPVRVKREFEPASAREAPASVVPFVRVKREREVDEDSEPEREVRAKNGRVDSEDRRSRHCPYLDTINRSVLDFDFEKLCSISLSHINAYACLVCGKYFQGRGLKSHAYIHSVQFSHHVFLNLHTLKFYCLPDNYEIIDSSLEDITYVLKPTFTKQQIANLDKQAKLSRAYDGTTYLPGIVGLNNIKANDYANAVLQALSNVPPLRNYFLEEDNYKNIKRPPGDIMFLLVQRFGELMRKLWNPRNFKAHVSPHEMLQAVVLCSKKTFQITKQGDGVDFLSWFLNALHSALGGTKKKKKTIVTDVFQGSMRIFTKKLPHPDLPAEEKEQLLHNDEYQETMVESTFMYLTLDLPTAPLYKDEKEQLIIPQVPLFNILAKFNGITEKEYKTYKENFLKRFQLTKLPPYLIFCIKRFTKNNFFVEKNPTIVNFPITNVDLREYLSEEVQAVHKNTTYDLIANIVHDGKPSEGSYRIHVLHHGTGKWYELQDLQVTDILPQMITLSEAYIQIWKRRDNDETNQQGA
Procedure, shortened: as §1

USP4 = target: T4, USP4 (UniProt Q13107)
T4 sequence (whole entry): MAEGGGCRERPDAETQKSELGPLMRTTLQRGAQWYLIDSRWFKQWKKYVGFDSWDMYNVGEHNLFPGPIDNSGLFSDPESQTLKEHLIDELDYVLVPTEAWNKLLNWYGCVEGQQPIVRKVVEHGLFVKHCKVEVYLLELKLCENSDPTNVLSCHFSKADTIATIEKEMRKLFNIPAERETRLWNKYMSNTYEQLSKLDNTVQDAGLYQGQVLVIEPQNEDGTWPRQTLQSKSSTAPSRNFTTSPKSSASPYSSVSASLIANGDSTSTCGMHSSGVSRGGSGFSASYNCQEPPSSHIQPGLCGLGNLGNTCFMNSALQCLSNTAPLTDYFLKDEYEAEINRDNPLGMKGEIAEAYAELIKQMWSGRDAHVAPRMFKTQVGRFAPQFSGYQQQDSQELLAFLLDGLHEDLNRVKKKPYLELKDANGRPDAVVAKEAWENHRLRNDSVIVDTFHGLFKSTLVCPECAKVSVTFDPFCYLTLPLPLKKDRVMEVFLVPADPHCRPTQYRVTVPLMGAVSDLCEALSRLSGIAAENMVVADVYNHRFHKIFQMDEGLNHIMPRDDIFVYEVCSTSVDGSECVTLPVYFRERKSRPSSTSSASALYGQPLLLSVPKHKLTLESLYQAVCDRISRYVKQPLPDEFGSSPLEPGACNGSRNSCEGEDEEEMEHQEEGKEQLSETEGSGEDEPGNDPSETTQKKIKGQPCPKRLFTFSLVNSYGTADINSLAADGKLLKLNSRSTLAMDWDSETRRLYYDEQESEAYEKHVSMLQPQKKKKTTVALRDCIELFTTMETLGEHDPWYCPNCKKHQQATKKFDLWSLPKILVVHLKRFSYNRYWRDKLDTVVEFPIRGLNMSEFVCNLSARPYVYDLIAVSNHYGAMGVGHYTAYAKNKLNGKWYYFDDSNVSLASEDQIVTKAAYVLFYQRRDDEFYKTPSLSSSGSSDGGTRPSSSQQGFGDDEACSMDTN
Procedure, shortened: as §1

Measured: log2 ratio of Biotin-Ahx-Ub-VS probe labelling

USP34, sequence (Q70CQ2 whole entry, the tested form may be a part): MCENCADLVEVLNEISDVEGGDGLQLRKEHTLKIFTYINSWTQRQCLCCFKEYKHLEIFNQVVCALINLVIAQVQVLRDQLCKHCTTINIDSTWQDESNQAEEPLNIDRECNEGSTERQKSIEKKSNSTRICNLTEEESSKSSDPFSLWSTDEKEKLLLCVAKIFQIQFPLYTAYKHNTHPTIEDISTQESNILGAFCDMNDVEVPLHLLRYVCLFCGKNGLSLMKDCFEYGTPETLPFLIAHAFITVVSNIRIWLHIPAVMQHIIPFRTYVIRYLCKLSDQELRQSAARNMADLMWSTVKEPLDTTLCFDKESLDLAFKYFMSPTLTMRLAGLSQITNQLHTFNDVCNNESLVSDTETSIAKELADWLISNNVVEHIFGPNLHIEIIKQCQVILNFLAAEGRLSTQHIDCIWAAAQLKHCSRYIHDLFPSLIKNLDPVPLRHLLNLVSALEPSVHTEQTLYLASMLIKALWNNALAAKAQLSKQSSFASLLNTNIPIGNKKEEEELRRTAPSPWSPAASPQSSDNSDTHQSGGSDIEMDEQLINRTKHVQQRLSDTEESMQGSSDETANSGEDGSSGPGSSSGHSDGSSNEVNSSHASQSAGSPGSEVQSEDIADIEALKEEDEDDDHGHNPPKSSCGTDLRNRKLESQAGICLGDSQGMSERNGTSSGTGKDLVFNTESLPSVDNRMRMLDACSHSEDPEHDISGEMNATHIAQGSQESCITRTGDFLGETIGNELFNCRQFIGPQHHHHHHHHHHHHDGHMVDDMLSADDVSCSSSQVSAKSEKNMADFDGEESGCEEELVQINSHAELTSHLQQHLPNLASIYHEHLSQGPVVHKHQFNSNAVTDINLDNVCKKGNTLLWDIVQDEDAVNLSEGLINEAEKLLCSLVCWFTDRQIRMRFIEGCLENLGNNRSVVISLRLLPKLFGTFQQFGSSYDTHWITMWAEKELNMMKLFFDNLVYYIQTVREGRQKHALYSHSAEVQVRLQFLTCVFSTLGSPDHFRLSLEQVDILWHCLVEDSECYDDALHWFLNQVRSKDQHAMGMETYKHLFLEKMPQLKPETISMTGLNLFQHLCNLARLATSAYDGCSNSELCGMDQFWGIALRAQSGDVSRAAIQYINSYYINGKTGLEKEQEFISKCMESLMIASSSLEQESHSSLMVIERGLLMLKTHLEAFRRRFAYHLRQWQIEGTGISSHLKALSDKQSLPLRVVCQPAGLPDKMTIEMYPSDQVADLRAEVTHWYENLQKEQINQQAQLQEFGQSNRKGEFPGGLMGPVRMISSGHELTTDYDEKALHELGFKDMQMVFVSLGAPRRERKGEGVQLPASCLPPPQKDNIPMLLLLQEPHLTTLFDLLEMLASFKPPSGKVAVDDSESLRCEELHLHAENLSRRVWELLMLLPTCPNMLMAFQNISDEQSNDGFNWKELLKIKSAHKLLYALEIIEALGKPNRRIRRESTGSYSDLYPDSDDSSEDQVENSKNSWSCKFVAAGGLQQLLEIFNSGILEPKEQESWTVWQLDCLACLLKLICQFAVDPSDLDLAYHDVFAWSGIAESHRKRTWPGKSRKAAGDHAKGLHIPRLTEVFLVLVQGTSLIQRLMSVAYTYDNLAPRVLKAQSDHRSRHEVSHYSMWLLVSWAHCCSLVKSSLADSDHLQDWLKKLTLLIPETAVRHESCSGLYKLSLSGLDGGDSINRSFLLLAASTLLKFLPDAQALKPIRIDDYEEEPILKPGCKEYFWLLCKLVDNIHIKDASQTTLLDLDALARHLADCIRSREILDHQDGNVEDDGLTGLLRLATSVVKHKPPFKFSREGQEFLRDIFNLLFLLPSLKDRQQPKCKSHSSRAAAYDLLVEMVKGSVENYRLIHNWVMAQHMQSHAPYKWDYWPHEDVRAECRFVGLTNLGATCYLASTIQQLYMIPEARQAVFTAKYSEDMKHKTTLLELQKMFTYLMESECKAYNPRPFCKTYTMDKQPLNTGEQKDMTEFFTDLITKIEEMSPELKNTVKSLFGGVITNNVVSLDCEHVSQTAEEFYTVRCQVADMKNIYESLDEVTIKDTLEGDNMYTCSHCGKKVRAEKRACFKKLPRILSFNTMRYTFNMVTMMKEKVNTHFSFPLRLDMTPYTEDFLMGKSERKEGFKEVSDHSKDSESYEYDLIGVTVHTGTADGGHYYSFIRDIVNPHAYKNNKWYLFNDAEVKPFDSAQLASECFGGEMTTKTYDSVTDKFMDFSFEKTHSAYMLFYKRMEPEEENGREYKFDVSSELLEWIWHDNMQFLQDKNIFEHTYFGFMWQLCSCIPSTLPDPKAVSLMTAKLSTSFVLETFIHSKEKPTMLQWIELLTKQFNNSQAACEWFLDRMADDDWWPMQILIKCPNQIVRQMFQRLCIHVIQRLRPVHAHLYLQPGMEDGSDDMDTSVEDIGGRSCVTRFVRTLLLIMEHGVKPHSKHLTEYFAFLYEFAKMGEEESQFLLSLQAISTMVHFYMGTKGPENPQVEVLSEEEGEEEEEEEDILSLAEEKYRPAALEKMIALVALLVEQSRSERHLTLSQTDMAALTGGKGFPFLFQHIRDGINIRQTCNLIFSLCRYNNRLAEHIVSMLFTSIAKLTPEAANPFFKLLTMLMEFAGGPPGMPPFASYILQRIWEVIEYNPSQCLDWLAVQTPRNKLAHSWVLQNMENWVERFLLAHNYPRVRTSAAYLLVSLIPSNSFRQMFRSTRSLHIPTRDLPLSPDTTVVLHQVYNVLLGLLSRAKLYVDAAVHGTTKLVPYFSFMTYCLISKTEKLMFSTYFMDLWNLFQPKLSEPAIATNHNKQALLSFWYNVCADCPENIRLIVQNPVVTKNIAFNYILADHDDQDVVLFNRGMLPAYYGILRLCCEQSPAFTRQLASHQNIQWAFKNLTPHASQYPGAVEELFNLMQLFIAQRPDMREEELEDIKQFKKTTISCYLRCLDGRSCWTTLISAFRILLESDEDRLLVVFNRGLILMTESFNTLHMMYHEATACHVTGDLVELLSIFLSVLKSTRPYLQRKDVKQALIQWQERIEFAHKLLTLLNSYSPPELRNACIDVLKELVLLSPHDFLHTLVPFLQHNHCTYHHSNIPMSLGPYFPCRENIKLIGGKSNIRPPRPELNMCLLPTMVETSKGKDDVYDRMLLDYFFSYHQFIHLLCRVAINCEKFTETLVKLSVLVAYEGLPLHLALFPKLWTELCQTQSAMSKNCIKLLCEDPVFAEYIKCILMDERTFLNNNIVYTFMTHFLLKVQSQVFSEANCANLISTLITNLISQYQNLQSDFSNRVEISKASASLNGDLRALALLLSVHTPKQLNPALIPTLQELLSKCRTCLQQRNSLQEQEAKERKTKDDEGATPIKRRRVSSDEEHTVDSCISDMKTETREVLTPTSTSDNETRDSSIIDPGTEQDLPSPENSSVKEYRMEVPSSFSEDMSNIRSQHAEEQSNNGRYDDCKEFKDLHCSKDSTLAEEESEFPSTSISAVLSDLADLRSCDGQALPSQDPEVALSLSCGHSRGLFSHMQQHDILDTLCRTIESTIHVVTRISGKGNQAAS

O=C(CN1CCN(C(=O)CCl)CC1)Nc1cccc(F)c1
inactive: USP34 -0.112 | USP36 0.0501 | USP38 -0.114 | USP39 -0.288 | USP4 -0.0247
